This passage reports Potency, outcome and max activation results from PubChem BioAssay (Tox21).

Molecules are shown by their SMILES. Values joined by “and” are separate entries in the source; they are usually repeats but may differ in a detail not shown here. Identical values can stand only once. Records with an inconclusive call do not appear. A structure can be active in one record and inactive in another. Active and inactive are the calls of the source. Unless noted, calls follow the shape of the dose curve; as a rule, active = well fitted curve in the direction sought with a large enough effect in the repeat runs; inconclusive = weak or mixed curves; inactive = no such curve, though single readings can be large; an effect the other way counts as inactive or inconclusive.

Assay [1] concerns the target Progesterone receptor (Homo sapiens) (UniProt P06401). Put plainly: qHTS assay to identify small molecule agonists of the progesterone receptor (PR) signaling pathway (AID 1346784; calls by dose curve; also: nearly all actives have a fitted effect of over 30% in size). In a few lines: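 PR-UAS-bla HEK 293T cells (beta-lactamase reporter under UAS) in 2% charcoal-stripped FBS, dosed with 23 nL compound after 6 hr, incubated 16hr at 37C. LiveBLAzer B/G FRET substrate added, fluorescence read after 2 hours.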
A general note: Quantitative high-throughput screening tests each substance at several concentrations.

The target is the same in assay [2]. Put plainly: qHTS assay to identify small molecule antagonists of the progesterone receptor (PR) signaling pathway (AID 1346795; active = well fitted inhibition curve with a large enough effect in the signal ratio in the repeat runs, not every such curve was filed as active; the % refers to the signal ratio). A digest of the protocol:
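PR-UAS-bla HEK293T cells with beta-lactamase reporter under UAS control, in 2% charcoal-stripped FBS, treated with compounds plus 1 nM promegestone (R5020, final) for 16 hr at 37C. Read-out: FRET beta-lactamase substrate fluorescence after 2 hr at room temperature.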

Assay [3] in a line: qHTS assay to identify small molecule antagonists of the progesterone receptor (PR) signaling pathway - cell viability counter screen (AID 1346798). Also: series mostly up to about 92 µM; nearly all actives have a fitted effect of over 50% in size. A digest of the protocol: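 PR-UAS-bla HEK293T cells, 3,000/well in 2% charcoal-stripped FBS medium, dosed with compounds plus R5020 agonist and incubated 16 h at 37C. Viability then measured in the same wells by CellTiter-Glo luminescence after 30 min at RT.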

The nature of assay [4]: qHTS assay to identify small molecule agonists of the progesterone receptor (PR) signaling pathway - cell viability counter screen (AID 1346799; calls by dose curve; also: nearly all actives have a fitted effect of over 45% in size; also: potency is read from the fitted curve at half-maximal effect). In a few lines:
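Counter screen in the PR-UAS-bla HEK293T wells (2% charcoal-stripped FBS, 16 h compound exposure at 37 C) after the bla read. CellTiter-Glo added, 30 min at room temperature, luminescence read as cell viability.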

Assay [5] can be described thus: qHTS assay to identify small molecule antagonists of the TGF-beta/Smad signaling pathway - cell viability counter screen (AID 1346824). Also: nearly all actives have a fitted effect of over 50% in size. In a few lines: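 Cytotoxicity counter-screen run in the same wells as the beta-lactamase Smad reporter read: CellTiter-Glo luminescence after 30 min at room temperature. HEK 293T SBE-bla cells had 5 hr compound exposure at 37 C with TGF-beta1 (0.25 ng/mL stock).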

Assay [6] is described as follows: qHTS assay to identify small molecule agonists of the TGF-beta/Smad signaling pathway (AID 1346859; active = well fitted activation curve with a large enough effect in the signal ratio in the repeat runs, not every such curve was filed as active; the % refers to the signal ratio; also: series mostly up to about 77 µM). In a few lines:
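SBE-bla HEK293T cells plated overnight, then compound exposure for 5 h at 37 C. Beta-lactamase reporter read with LiveBLAzer B/G FRET substrate after 2 h at room temperature, fluorescence at 405 nm excitation, 460/530 nm emission.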

The target in assay [7] is Thyrotropin-releasing hormone receptor (Homo sapiens) (UniProt P34981). Put plainly: qHTS assay to identify small molecule antagonists of the thyrotropin-releasing hormone receptor (TRHR) signaling pathway (AID 1346877; active = well fitted inhibition curve with a large enough effect in the repeat runs, not every such curve was filed as active; also: series mostly up to about 51 µM). A digest of the protocol:
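Intracellular calcium fluorescence, read kinetically every second over 3 min, reports TRH-evoked signalling in HEK293 cells carrying TRHR. Test compounds were added 5 min ahead of a 1 nM TRH challenge.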

For assay [8] the target is unchanged. As to the kind of experiment: qHTS assay to identify small molecule agonists of the thyrotropin-releasing hormone receptor (TRHR) signaling pathway (AID 1346891; calls by dose curve; also: series mostly up to about 58 µM). A digest of the protocol: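 HEK293 cells expressing TRHR plated 18 h at 37 C/5% CO2, calcium dye-loaded 2 h at 37 C, then compound added (agonist mode); kinetic calcium fluorescence read 3 min at 1 s intervals; 15 concentrations in triplicate.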

Assay [9] can be described thus: Human pregnane X receptor (PXR) small molecule agonists, qHTS cell viability counter screen (AID 1346977). Also: nearly all actives have a fitted effect of over 50% in size. Also: potency is read from the fitted curve at half-maximal effect. In a few lines: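 PXR-Luc HepG2 cells (2,000/well, 5% charcoal-stripped FBS) preincubated 5 hr, then exposed to compounds 24 hr at 37 C. Viability read in the same wells by CellTiter-Fluor fluorescence, reagent added at 23 hr, 1 hr incubation.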
Assay [10] is described as follows: Caspase-3/7 induction in CHO-K1 cells by small molecules, qHTS cell viability counter screen (AID 1346979). Also: nearly all actives have a fitted effect of over 35% in size. A digest of the protocol:
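Wild-type CHO-K1 cells (1,500/well) treated with compound after 5 h plating; after 16 h at 37C, viability read as CellTiter-Fluor fluorescence following 1 h reagent incubation, in the same wells as the caspase read.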

A short description of assay [11]: Caspase-3/7 induction in CHO-K1 cells by small molecules, qHTS assay (AID 1346980). Also: nearly all actives have a fitted effect of over 15% in size. A digest of the protocol: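 Luminescent Caspase-Glo 3/7 read (30min, room temperature) quantified apoptosis induction. Cells were wild-type CHO-K1, treated with compound for 17hr at 37 C and 5% CO2.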
A short description of assay [12]: Caspase-3/7 induction in HepG2 cells by small molecules, qHTS cell viability counter screen (AID 1346981). Also: series mostly up to about 92 µM; nearly all actives have a fitted effect of over 30% in size. In a few lines: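 HepG2, WT, 2,000 cells/well; 5 hr pre-incubation 37 C/5% CO2; compound pin-transferred from DMSO; 16 hr exposure; CellTiter-Fluor, 1 hr; fluorescence read.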
Assay [13] concerns the target Nuclear receptor subfamily 1 group I member 2 (Homo sapiens) (UniProt O75469). As to the kind of experiment: Human pregnane X receptor (PXR) small molecule agonists, qHTS assay (AID 1346982). Also: nearly all actives have a fitted effect of over 35% in size. Also: potency is read from the fitted curve at half-maximal effect. A digest of the protocol:
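Luciferase signal from ONE-Glo (30 min, room temperature) measured activation of hPXR-driven CYP3A4 reporter expression in PXR-Luc HepG2 cells treated with compounds for 24 hr at 37 C.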

In assay [14] the target is Cytochrome P450 2C19 (Homo sapiens) (UniProt P33261). As to the kind of experiment: Cytochrome P450 Family 2 Subfamily C Member 19 (CYP2C19) small molecule antagonists: luciferase reporter qHTS assay (AID 1671197). Also: nearly all actives have a fitted effect of over 65% in size. Also: potency is read from the fitted curve at half-maximal effect. In a few lines: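 Quantitative high-throughput screen of the Tox21 library using CYP2C19 with proluciferin substrate. Reaction: NADPH regeneration, 37C, 1 h, after 10 min compound preincubation at room temperature. Readout: luminescence.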
Sequence of Cytochrome P450 2C19 (Homo sapiens) (P33261 whole entry, looked up): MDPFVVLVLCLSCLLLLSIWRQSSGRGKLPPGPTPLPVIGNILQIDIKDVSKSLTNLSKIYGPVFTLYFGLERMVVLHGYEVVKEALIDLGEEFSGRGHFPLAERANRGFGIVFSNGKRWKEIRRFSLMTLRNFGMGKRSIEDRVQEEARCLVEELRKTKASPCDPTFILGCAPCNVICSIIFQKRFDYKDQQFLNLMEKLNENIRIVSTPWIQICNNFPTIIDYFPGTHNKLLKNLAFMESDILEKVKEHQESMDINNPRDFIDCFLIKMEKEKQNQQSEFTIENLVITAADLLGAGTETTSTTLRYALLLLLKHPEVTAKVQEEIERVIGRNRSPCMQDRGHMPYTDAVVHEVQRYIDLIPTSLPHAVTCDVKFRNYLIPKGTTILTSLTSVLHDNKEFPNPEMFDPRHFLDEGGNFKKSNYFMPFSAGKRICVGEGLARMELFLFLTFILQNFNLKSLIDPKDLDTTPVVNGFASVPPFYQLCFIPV
Background: Reporter assays use an easily measured gene product as a stand-in for the process of interest.

The nature of assay [15]: qHTS assay to identify small molecule agonists of the TGF-beta/Smad signaling pathway - cell viability counter screen (AID 1346829). Also: top concentration of the series differs between compounds; nearly all actives have a fitted effect of over 45% in size. In a few lines:
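Same-well cytotoxicity: CellTiter-Glo added after the 2 hr room-temperature beta-lactamase substrate step, luminescence measured 30 min later; cells had 5 hr of compound at 37 C.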

Assay [16] deals with Nuclear receptor subfamily 1 group I member 2 (Rattus norvegicus) (UniProt Q9R1A7). As to the kind of experiment: Rat pregnane X receptor (rPXR) activation by small molecules, qHTS assay (AID 1346983). Also: nearly all actives have a fitted effect of over 20% in size. As to conditions: rPXR luciferase reporter cells, One-Glo luminescence, 24 h; max activation: stronger effect = higher value. In a few lines: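 Luminescent readout (One-Glo luciferase, 30 min room temperature) followed 24 hr compound treatment at 37 C of rPXR cells plated 2,000 per well and preincubated 5hr; qHTS format with compounds delivered in DMSO.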
Sequence of Nuclear receptor subfamily 1 group I member 2 (Rattus norvegicus) (Q9R1A7 whole entry, looked up): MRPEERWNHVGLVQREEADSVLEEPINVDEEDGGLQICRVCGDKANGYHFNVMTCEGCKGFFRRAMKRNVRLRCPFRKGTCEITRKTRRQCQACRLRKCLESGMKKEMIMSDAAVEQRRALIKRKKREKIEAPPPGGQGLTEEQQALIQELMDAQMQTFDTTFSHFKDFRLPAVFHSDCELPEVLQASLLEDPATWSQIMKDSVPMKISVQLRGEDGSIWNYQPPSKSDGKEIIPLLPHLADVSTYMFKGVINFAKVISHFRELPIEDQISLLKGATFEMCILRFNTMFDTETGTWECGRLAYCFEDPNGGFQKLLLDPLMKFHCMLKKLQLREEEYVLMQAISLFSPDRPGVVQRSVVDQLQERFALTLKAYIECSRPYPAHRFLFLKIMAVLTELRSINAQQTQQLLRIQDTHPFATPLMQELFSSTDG

Assay [17] has as its target Nuclear receptor subfamily 1 group I member 2 (Homo sapiens) (UniProt O75469). As to the kind of experiment: CYP3A4 induction through human pregnane X receptor (PXR) by small molecules, qHTS assay (AID 1346984). Also: nearly all actives have a fitted effect of over 40% in size. A digest of the protocol: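 Luminescence readout: luciferase signal after One-Glo (30 min, room temperature), following 3 h at 37C with 3uM final Luciferin-IPA P450 substrate. Cells were DPX-2 (HepG2, PXR/CYP3A4-luc co-transfected) dosed for 24 h.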

Assay [18] shares this target. Put plainly: Human pregnane X receptor (PXR) activation by small molecules, qHTS assay (AID 1346985). Also: nearly all actives have a fitted effect of over 40% in size. A digest of the protocol: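 DPX-2 cells (HepG2 co-transfected with a PXR response element and a CYP3A4-promoter luciferase construct) were seeded at 2,000 per well, rested 5 hr at 37C, then exposed to DMSO-dissolved compounds for 24 hr. Activation was read as luciferase luminescence.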

Assay [19] addresses Cytochrome P450 2D6 (Homo sapiens) (UniProt P10635). Put plainly: Cytochrome P450 Family 2 Subfamily D Member 6 (CYP2D6) small molecule antagonists: luciferase reporter qHTS assay (AID 1671196). Also: nearly all actives have a fitted effect of over 50% in size. Also: potency is read from the fitted curve at half-maximal effect. A digest of the protocol:
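Read-out is luminescence from luciferin formed by CYP2D6 turnover of a proluciferin substrate, recorded as relative luminescence units. Reactions ran 1 h at room temperature after NADPH regeneration solution was added.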

Assay [20] can be described thus: Caspase-3/7 induction in HepG2 cells by small molecules, qHTS assay (AID 1346978). Also: nearly all actives have a fitted effect of over 15% in size. A digest of the protocol:
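Caspase-3/7 induction was measured by Caspase-Glo 3/7 luminescence (30 min, room temperature) after a 17 hr compound exposure of wild-type HepG2 cells seeded at 2,000 per well and pre-incubated 5 hr.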
% is scaled to controls: 0 for no effect and ±100 for the full control effect.

Sequence of Cytochrome P450 2D6 (Homo sapiens) (P10635 whole entry, looked up): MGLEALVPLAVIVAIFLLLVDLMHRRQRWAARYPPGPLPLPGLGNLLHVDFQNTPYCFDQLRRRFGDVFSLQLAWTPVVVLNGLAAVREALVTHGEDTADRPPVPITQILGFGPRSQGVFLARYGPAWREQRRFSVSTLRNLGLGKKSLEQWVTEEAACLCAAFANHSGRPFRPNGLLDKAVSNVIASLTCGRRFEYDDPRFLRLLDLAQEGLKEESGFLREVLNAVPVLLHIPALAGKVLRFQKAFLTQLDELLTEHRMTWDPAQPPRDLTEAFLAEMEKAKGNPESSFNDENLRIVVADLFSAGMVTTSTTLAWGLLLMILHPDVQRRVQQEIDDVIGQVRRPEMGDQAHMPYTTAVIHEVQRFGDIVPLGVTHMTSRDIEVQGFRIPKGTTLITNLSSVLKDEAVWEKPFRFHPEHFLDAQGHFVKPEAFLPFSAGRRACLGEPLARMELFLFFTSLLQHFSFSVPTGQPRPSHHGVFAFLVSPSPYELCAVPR
Sequence of Thyrotropin-releasing hormone receptor (Homo sapiens) (P34981 whole entry, looked up): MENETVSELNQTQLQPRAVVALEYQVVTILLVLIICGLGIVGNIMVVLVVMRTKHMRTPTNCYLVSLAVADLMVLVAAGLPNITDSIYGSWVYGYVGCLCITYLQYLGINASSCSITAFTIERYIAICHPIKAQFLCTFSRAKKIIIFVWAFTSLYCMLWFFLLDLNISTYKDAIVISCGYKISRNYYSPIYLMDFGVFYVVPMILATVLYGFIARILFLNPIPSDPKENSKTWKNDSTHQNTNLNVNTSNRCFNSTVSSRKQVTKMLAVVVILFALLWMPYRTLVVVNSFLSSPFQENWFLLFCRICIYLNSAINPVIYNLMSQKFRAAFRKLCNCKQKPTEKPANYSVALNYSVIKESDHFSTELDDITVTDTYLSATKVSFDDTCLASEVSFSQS
Sequence of Nuclear receptor subfamily 1 group I member 2 (Homo sapiens) (O75469 whole entry, looked up): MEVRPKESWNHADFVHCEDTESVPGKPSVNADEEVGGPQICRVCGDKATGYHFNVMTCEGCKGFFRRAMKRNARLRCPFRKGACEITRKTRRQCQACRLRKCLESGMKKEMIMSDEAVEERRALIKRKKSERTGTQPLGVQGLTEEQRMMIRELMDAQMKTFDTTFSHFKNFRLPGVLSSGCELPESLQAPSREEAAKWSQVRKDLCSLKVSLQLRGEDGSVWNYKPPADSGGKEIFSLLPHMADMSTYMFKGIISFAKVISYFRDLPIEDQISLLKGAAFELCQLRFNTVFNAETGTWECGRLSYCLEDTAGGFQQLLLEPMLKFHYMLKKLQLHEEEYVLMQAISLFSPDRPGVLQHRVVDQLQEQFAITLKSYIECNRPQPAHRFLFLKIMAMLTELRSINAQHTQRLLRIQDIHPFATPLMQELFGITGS
Sequence of Progesterone receptor (Homo sapiens) (P06401 whole entry, looked up): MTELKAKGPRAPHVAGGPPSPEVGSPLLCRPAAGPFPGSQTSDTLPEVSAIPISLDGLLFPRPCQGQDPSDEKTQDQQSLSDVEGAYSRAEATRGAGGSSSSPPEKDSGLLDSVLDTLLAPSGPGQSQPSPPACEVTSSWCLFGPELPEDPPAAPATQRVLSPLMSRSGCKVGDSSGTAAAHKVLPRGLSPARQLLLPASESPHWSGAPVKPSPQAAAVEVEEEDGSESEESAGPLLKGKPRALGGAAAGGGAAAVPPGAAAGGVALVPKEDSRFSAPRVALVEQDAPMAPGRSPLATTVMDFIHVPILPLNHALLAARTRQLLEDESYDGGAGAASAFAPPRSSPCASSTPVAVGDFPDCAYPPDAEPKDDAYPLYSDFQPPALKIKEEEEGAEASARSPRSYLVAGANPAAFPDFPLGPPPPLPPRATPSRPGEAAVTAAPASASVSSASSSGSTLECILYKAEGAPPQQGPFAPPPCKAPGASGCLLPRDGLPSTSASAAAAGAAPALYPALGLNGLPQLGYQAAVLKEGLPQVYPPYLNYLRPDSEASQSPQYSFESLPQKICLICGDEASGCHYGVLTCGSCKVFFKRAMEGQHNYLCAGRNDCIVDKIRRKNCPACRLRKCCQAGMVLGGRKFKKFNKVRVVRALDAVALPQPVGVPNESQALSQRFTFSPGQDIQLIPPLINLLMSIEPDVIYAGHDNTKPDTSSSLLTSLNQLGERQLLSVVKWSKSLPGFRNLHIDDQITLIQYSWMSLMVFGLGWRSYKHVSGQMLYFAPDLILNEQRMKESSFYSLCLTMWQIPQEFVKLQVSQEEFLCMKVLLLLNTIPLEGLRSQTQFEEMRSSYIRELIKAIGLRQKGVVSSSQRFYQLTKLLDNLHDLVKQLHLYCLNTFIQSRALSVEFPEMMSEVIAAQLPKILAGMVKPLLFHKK

`COc1ccc(CN(CCN(C)C)c2ccccn2)cc1`: the Potency entry in [1], in [2], in assay [3], in assay [5], in [7] and in assay [8] was “inactive” each time. The Potency result in [9], in assay [10], in [11], in [12] and in assay [13] was “inactive” in each case. Moreover, the Potency in assay [4] is 42.8 µM (active) and 28.2 µM (active) and inactive; in [14], 9.94 µM (active) and 32.8 µM (active) and 21.9 µM (active). In addition, in assay [6], the call was inactive.

Consider `O=C1c2c(O)cccc2Cc2cccc(O)c21`, for which the Potency entry in [1], in assay [2], in assay [3], in assay [4], in assay [5] and in [15] was “inactive” in each case. Besides, the Potency result in assay [9], in assay [10], in assay [11], in assay [12], in assay [13] and in assay [17] was “inactive” throughout. In addition, the Potency entry in assay [19] and in assay [14] was “inactive” in each case. Further, the call in assay [6] and in [18] was inactive. The max activation in assay [16] was -3.04% (inactive).

As to `OC[C@H]1O[C@H](O[C@]2(CCl)O[C@H](CCl)[C@@H](O)[C@@H]2O)[C@H](O)[C@@H](O)[C@H]1Cl`, the Potency result in assay [1], in assay [2], in assay [3], in assay [4], in [5] and in assay [7] was “inactive” in each case. Besides, the Potency entry in assay [8], in assay [9], in assay [20], in assay [10], in assay [11] and in assay [12] was “inactive” in each case. Further, the Potency entry in assay [13], in [19] and in assay [14] was “inactive” each time. In addition, in assay [6], the compound was called inactive.

For `CCN(CC)C(=O)c1cccc(C)c1`, the Potency entry in [1], in [2], in assay [3], in assay [4], in assay [5] and in [9] was “inactive” in each case. Besides, the Potency entry in assay [20], in assay [10], in assay [12], in [13] and in assay [19] was “inactive” in each case. Also, the result in [6] and in assay [18] was inactive. Also, in [16], the max activation is -4.83% (inactive). Moreover, the Potency entry in [14] is “inactive and 71 µM (active)”.

Take `Nc1c2c(nc3ccccc13)CCCC2`: the Potency entry in [1], in assay [2], in [3], in [4], in [5] and in [7] was “inactive” in each case. Also, the Potency result in [8], in [10] and in assay [12] was “inactive” throughout. In assay [6], the compound was classed as inactive. The Potency in assay [9] was 54.5 µM (active); in assay [13], 48.6 µM (active) and 38.6 µM (active) and inactive; in [19], 3.56 µM (active) and 11.2 µM (active) and 11 µM (active); in assay [14] it was 39.9 µM (active) and inactive.

Take `CN(C)C(=O)Nc1ccc(Cl)c(Cl)c1`: the Potency result in assay [1], in [2], in assay [3], in assay [4], in [5] and in assay [7] was “inactive” throughout. Also, the Potency entry in assay [8], in assay [9], in [20], in [10], in assay [12] and in assay [17] was “inactive” each time. Moreover, the result in [6] and in assay [18] was inactive. In addition, the Potency in assay [13] is 60.9 µM (active) and 48.6 µM (active) and inactive; in assay [19] it was 31.6 µM (active) and inactive; in assay [14], 39.8 µM (active) and 71 µM (active) and inactive. For the same compound, the max activation in [16] was -0.866% (inactive).

Consider `CC1(C)S[C@@H]2[C@H](NC(=O)[C@H](N)c3ccccc3)C(=O)N2[C@H]1C(=O)O`, for which the Potency entry in assay [1], in [2], in [3], in assay [4], in assay [5] and in assay [9] was “inactive” in each case. The Potency result in assay [10], in assay [11], in assay [12], in assay [13] and in assay [14] was “inactive” each time. Moreover, in assay [6], the outcome was inactive. Besides, the Potency in assay [19] was 44.5 µM (active) and inactive.
